Consider nine compounds from PubChem BioAssay (NCATS).

Structures are written as SMILES. Records with an inconclusive call do not appear. Active and inactive are the calls of the source. Unless noted, calls come from the whole dose curve; as a rule, active = well fitted curve in the direction sought with a large enough effect; inconclusive = small, poorly fitted or top-dose-only effect, or another doubt; inactive = no such curve, though single readings can be large; an effect the other way counts as inactive or inconclusive.

Assay [1] is described as follows: Quantitative High-Throughput drug screen in 47 multiple myeloma cell lines against the NCATS MIPE library collection: SKMM1_PLB cell viability assay (AID 1919863). Note: nearly all actives have a fitted effect of over 35% in size. The note with it: SKMM1 myeloma viability, CellTiter-Glo ATP, 48 h; viability: stronger effect = lower value. The method, boiled down:
(§1)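 Readout: median RLU from CellTiter-Glo after 5 min at room temperature. Preceding step was 48 h drug treatment of 500 cells/well at 37 °C, 5% CO2, with DMSO-only and media-only control wells.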

Assay [2] can be described thus: Quantitative High-Throughput drug screen in 47 multiple myeloma cell lines against the NCATS MIPE library collection: XG6_PLB cell viability assay (AID 1919865). Note: nearly all actives have a fitted effect of over 40% in size. The procedure, abridged: as §1
The nature of assay [3]: Quantitative High-Throughput drug screen in 47 multiple myeloma cell lines against the NCATS MIPE library collection: PE2_PLB cell viability assay (AID 1919869). Note: nearly all actives have a fitted effect of over 35% in size. Note: potency is the fitted concentration of half-maximal effect. The procedure, abridged:
as §1

Assay [4] in a line: Quantitative High-Throughput drug screen in 47 multiple myeloma cell lines against the NCATS MIPE library collection: PCM6_Riken cell viability assay (AID 1919870). Note: nearly all actives have a fitted effect of over 30% in size. Note: potency is the fitted concentration of half-maximal effect. The method, boiled down: as §1
Assay [5] is described as follows: Quantitative High-Throughput drug screen in 47 multiple myeloma cell lines against the NCATS MIPE library collection: RPMI8226_ATCC cell viability assay (AID 1919871). Note: nearly all actives have a fitted effect of over 30% in size. Note: potency is the fitted concentration of half-maximal effect. The method, boiled down: as §1
Assay [6] in a line: Quantitative High-Throughput drug screen in 47 multiple myeloma cell lines against the NCATS MIPE library collection: OPM2_DSMZ cell viability assay (AID 1919872). Note: nearly all actives have a fitted effect of over 30% in size. Note: potency is the fitted concentration of half-maximal effect. The procedure, abridged:
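Luminescent ATP measurement with CellTiter-Glo gives viability, scaled between DMSO-only wells (100%) and media-only wells (0%). Cells, 500 per well, faced library compounds for 48 hours at 37C.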

Assay [7] is described as follows: Quantitative High-Throughput drug screen in 47 multiple myeloma cell lines against the NCATS MIPE library collection: U266_ATCC cell viability assay (AID 1919864). Note: nearly all actives have a fitted effect of over 35% in size. Note: potency is the fitted concentration of half-maximal effect. The method, boiled down: as §1
Assay [8] in a line: Quantitative High-Throughput drug screen in 47 multiple myeloma cell lines against the NCATS MIPE library collection: OPM1_PLB cell viability assay (AID 1918989). Note: nearly all actives have a fitted effect of over 40% in size. Note: potency is the fitted concentration of half-maximal effect. The method, boiled down:
as §1

A short description of assay [9]: Quantitative High-Throughput drug screen in 47 multiple myeloma cell lines against the NCATS MIPE library collection: KMS28BM_JCRB cell viability assay (AID 1919874). Note: nearly all actives have a fitted effect of over 35% in size. Note: potency is the fitted concentration of half-maximal effect. The method, boiled down:
as §1

Assay [10] is described as follows: qHTS drug screen for cell cycle checkpoint inhibitors in PARPi-resistant BRCA-mutant ovarian cancer cell lines. (AID 1963452; calls by dose curve). Conditions: PEO1/OlaR viability, CellTiter-Glo luminescence, 96 h, stronger effect = lower value. The method, boiled down:
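PEO1, PEO4 and PEO1/OlaR ovarian cancer cells, 600 per well, exposed 96 h at 37C to a dilution series. Viability read by CellTiter-Glo luminescence, normalized to DMSO and empty wells; activity summarized as Z-AUC.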

Assay [11] is described as follows: Quantitative High-Throughput drug screen in 47 multiple myeloma cell lines against the NCATS MIPE library collection: KMS11_JCRBsus cell viability assay (AID 1919873). Note: nearly all actives have a fitted effect of over 50% in size. Note: potency is the fitted concentration of half-maximal effect. The procedure, abridged:
as §1

Assay [12] in a line: Quantitative High-Throughput drug screen in 47 multiple myeloma cell lines against the NCATS MIPE library collection: XG1_PLB cell viability assay (AID 1919866). Note: nearly all actives have a fitted effect of over 35% in size. Note: potency is the fitted concentration of half-maximal effect. The procedure, abridged: as §1
Assay [13] can be described thus: Quantitative High-Throughput drug screen in 47 multiple myeloma cell lines against the NCATS MIPE library collection: VP6_DJ cell viability assay (AID 1919867). Note: potency is the fitted concentration of half-maximal effect; nearly all actives have a fitted effect of over 40% in size. The procedure, abridged:
as §1

Assay [14] can be described thus: qHTS for identification of novel therapeutic agents for treatment of microphthalmiaassociated transcription factor (MiT) renal cell carcinoma (RCC) (AID 1963991; calls by dose curve; note: potency is the fitted concentration of half-maximal effect;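 for z-score: curves scaled with 100% = DMSO viability and 0% = empty wells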). The note with it: CellTiter-Glo, 48 h; for z-score: stronger effect = lower value. The procedure, abridged: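 UOK109/UOK124/UOK145 (TFE3 fusions, three partners); 500 cells/well; MIPE v4.0, 1912 cpds, 11 conc.; 48 h, 37 C; CellTiter-Glo, 15 min RT; lum. Norm.: DMSO 100%, empty 0%.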
(qHTS replaces the single test concentration by a dilution series.)

The test system of the next assay is 7G8. The assay is described as follows: qHTS profiling for inhibitors of Plasmodium falciparum proliferation (AID 504749).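 For activity, negative = inhibition: 0% = DMSO vehicle and full inhibition = artemisinin control.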 Note: nearly all actives have a fitted effect of over 60% in size. Note: potency is the fitted concentration of half-maximal effect. Conditions: P. falciparum in erythrocytes, SYBR Green DNA, 72 h; series mostly up to 28.7 µM. The procedure, abridged: (§2)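 Fluorescence of SYBR Green-bound parasite DNA, read at 485/535 nm, served as the growth measure. Infected erythrocytes were cultured with compound 72 h; artemisinin (0.29 uM) and DMSO wells defined the normalization range.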

Test in assay [15]: as above
Conditions: P. falciparum in erythrocytes, SYBR Green DNA, 72 h, at 28.7 µM (top of the series). The method, boiled down: as §2

The subject of another assay is 3D7. Described as above. The note with it: P. falciparum in erythrocytes, SYBR Green DNA, 72 h; series mostly up to 28.7 µM. The method, boiled down: as §2
Where [16] appears, read: measured here: PEO1 parental Z-AUC.
Where [17] appears, read: TFE3-RCC UOK109 viability, measured here: UOK109 Z-AUC.
Where [18] appears, read: TFE3-RCC viability, measured here: UOK124 Z-AUC.
The mark [19] stands for this setting: TFE3-RCC viability, measured here: UOK145 Z-AUC.

Usually viability stands for a read-out of living cells in per cent, often relative to untreated cells. Turning to `C[C@]12CC[C@H]3[C@@H](CCC4=CC(=O)CC[C@@]43C)[C@H]1CC[C@H]2O`, in [1], the viability was 133% (inactive). Besides, the Potency result in [2], in assay [3], in assay [4], in [5] and in assay [6] was “inactive” throughout.

In the case of `O=[N+]([O-])c1ncc[nH]1`, the Potency result in assay [7], in [3], in [5] and in assay [6] was “inactive” in each case.

Consider `CCOC(=O)c1c(C(C#N)=CN)c2ccc(Cl)c(Cl)c2n1C`, for which the Potency entry in assay [8], in assay [3], in assay [4], in assay [5], in [6] and in assay [9] was “inactive” each time. The Z-AUC in [10] is 0.895 (inactive); in [10] (setting [16]), 0.557; in assay [10] (measured here: PEO4 Z-AUC), 0.414.

Take `COc1ccc2c(c1)CN(C)CC2c1ccc(Cl)c(Cl)c1` (stereo not drawn): the Potency in [8] is 18700 nM (active); in assay [11], 14800 nM (active).

As for `O=C(N[C@H]1CN2CCC1CC2)c1ccc(Cl)cc1`, the Potency entry in [8], in assay [5], in assay [6] and in assay [9] was “inactive” each time. Also, the figures for the Potency in assay [7] and in assay [12] were 4180 nM (active) and 6620 nM (active), respectively. Moreover, the Z-AUC in assay [10] was -0.714 (inactive); in assay [10] (setting [16]) it was 0.355; in assay [10] (measured here: PEO4 Z-AUC), -0.659.

For `O=C(Nc1ccncc1)C(=O)c1cn(Cc2ccc(Cl)cc2)c2ccccc12`, the Potency in [8] is 52.6 nM (active); in assay [13], 23.5 nM (active); in [4] it was 5.9 nM (active); in assay [5], 418 nM (active); in [6], 105 nM (active); in assay [11] it was 5.3 nM (active). Moreover, the Potency in assay [9] is 4.7 nM (active); in assay [14] (TFE3-RCC UOK109 viability), 469 nM (active). The Potency entry in [7] was “inactive”. Further, the Z-AUC was -0.51 (inactive) in [10], -1.11 in assay [10] (setting [16]) and -0.872 in assay [10] (measured here: PEO4 Z-AUC). Further, the z-score in assay [14] (setting [17]) was -1.08; in [14] (setting [18]) it was -1.43; in [14] (setting [19]), -1.01.

As for `O=C1CCC[C@@H]2[C@H]3CCCN4CCC[C@@H](CN12)[C@@H]34`, the Potency result in assay [8], in [12], in assay [3], in assay [4], in [6] and in assay [11] was “inactive” each time. For the same compound, in assay [9], the Potency entry was “inactive”.

As to `NC1=NC(=O)N2CC12` (stereo not drawn), the Potency in [12] is 11800 nM (active); in [13], 14800 nM (active); in assay [3] it was 13200 nM (active); with 7G8, 10000 nM (active). The Potency result in assay [6], in assay [11] and in assay [9] was “inactive” in each case. For the same compound, the Z-AUC in assay [10] was -1.19 (inactive); in assay [10] (setting [16]), -0.747; in assay [10] (measured here: PEO4 Z-AUC), -0.506. For the same compound, the z-score in assay [14] (setting [17]) was determined as 0.952; in assay [14] (setting [18]) it was 1.24; in assay [14] (setting [19]), 1.15.

As for `c1ccc(C2(c3ccccc3)CC2C2=NCCN2)cc1` (stereo not drawn), the results for the activity, negative = inhibition in [15] (parasite line A) and in assay [15] (parasite line B) were -23% (inactive) and -12.8% (inactive), respectively. The Potency result in the assay on 3D7 is “inactive”.
